We go through 40 compounds from PubChem BioAssay (NCI).

Several values for one entry are separate records, joined by “and”; a condition that tells them apart may be missing. Equal entries are not always repeated. The panel holds about 83,000 compounds, 20% with a hit somewhere; the sample as a whole holds those more often.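 Growth was measured after 48 h exposure to one concentration of compound in 96-well plates. Values under 10 count as active.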 A number with no mark means an inactive call. Activity calls are given as the source filed them.

The test system of the assay is ACHN renal. The assay can be described thus: NCI-60 one-dose screen, 48 h (100 = growth as untreated, 0 = no growth, -100 = all killed). To be noted: 10 µM unless noted. How it is done:
Growth inhibition of the ACHN human tumor cell line is measured as a screen for anti-cancer activity. Cells are grown in 96 well plates and exposed to the test compound for 48 hours. Compounds are tested at a single concentration, which is 10^-5 M for most compounds. The reported endpoint is percent growth (GI% or GIPRCNT), where numbers from 0 - 100% represent growth inhibition, and numbers from -100% - 0 represent cell death. For example, a value of 40 represents 60% growth inhibition. A value of 0 means no net growth occurred over the course of the experiment. A value of -40 indicates 40% of cells at the beginning of the experiment died by the end of the experiment. A value of -100 means all cells are dead at the end of the experiment.
NCI-60 Human Tumor Cell Lines Screen was performed using the standard one-dose NCI protocol, which is described in more detail at https://dtp.cancer.gov/discovery_development/nci-60/default.htm.
Compounds with GIPRCNT values below 10 were considered active. Activity score was based on GIPRCNT using the following formula: […]
Score is 0 for GIPRCNT values of 100 or above, 50 for GIPRCNT values of 0, and 100 for GIPRCNT values of -100.
`C(=NC1CCCCC1)=NC1CCCCC1`: the growth is 97.5%.
For `Oc1ccccc1C=NCCN=Cc1ccccc1O` the value was 103%; for `O=C(O)C(Br)CBr` (stereo not given), 97.4%.
For the compound `COc1c(O)cc2c(c1OC)-c1ccc(SC)c(=O)cc1C(NC(C)=O)CC2` (stereo not given), the growth is 3.04% (active).
For `Cc1nc2ccccc2c(=O)n1-c1ccccc1F` the value was 104%; for `CC(C)CCC1C(=O)NC(=O)NC1=O`, 100%; for `Cc1cc(Br)c([N+](=O)[O-])cc1[N+](=O)[O-]`, 106%.
In the case of `O=S(=O)(F)c1cccc(Cl)c1C[P+](c1ccccc1)(c1ccccc1)c1ccccc1`, the growth was 97.7%.
For `C[Se]/C=C1/C(=O)N(c2c(Cl)cccc2Cl)c2ccccc21` the value was 30.1%; for `C[C@]12CCc3sc(Nc4ccc(F)cc4)nc3C1=CC[C@@H]1[C@@H]2CC[C@]2(C)C(=O)CC[C@@H]12`, 77.9%.
For `CC[C@H](C)[C@H](NC(=O)c1cnccn1)C(=O)N(C)[C@H](C[C@@H](OC(C)=O)c1nc(C(=O)N[C@@H](Cc2ccccc2)C[C@H](C)C(=O)OC)cs1)C(C)C`, the growth was 45.3%.
Turning to `C=CC[PH+](c1ccccc1)c1ccccc1.C=CC[PH+](c1ccccc1)c1ccccc1.[Pt+2].[S-]c1ncccn1.[S-]c1ncccn1`, the growth was -43.3% (active).
For the compound `CC1=CC(=Nc2ccc(N(CCCl)CCCl)cc2)C=C(C)C1=O`, the growth was -1.94% (active).
For `CCC(Br)(CC)C(=O)NC(N)=O` the value was 109%; for `CCC1(NC(=O)c2cc(F)c(F)c(F)c2F)C(=O)NC(=O)N(C(C)C)C1=O` (stereo not given), 96.6%; for `N#CC(C#N)=C(C#N)C#N`, 94.8%.
As to `O=C1CN2CCC1CC2`, the growth was 101%.
For `c1ccc2c(c1)sc1ccccc12` the value was 89.6%.
In the case of `O=C1c2ccccc2C(=O)N1N1CC1c1ccccc1` (stereo not given), the growth was 104%.
For `COc1cc(/C=C\[N+](=O)[O-])ccc1OCc1ccccc1`, the growth was 46.4%.
For the compound `CC1(C)N(Nc2ccccc2)C(=O)C2CCCN21` (stereo not given), the growth was 21%.
Regarding `O=C(CBr)OCCOC(=O)CBr`, the growth was 83%.
`COC12CC3(C)C(C4=CC(=O)OC4)CCC3(O)C3CCC4=CC(=O)CCC4(CO1)C32` (stereo not given): the growth was 96.8%.
To `COc1ccc(CN)cc1OC` belongs 103% and 95.9%; to `NC(N)=NC(N)=Nc1ccc(Cl)cc1`, 93.9%.
For `Nc1c(Cl)c(Cl)nc(C(=O)O)c1Cl` the value was 88.2%; for `CCCCCCCCCCCCCCCCCCn1cc[n+](C)c1`, -12.4% (active) and -43.5% (active).
To `CO[C@H]1[C@H](O[C@@H]2C[C@@H]3C/C=C/C(=O)O[C@@H](CO)C[C@H](O)[C@@H]4C[C@H](C)[C@H](C/C=C\C=C\[C@H](C)C[C@H](C2)O3)O4)O[C@@H](C)[C@H](O)[C@H]1O` belongs 66.4%.
Consider `O=C(NCCCN1CC1)Nc1cccc2ccccc12`, for which the growth is 93% and 87.6%.
For `CCCC(C)SP(=S)(SC(C)CCC)SC(C)CCC` (stereo not given) the value was 113%.
To `CC1=CC(=O)CCC12CCOC2=O` (stereo not given) belongs 101%; to `CCCCCCCCCCCCCCCC[N+](C)(C)C`, 19.4%.
For `O=Cc1cn(Cc2ccccc2)c2ccccc12` the value was 91.3%.
Take `Oc1cc(Cl)ccc1Oc1ccc(Cl)cc1Cl`: the growth is 7.4% (active).
For `C#COc1cccc(Nc2ncnc3cc(NC(=O)CF)ccc23)c1` the value was 48.3% [6.25 µM]; for `ClC1OC(Cl)(Cl)C(Cl)(Cl)OC1(Cl)Cl` (stereo not given), 99.7%.
To `COc1cc2c(cc1OC)-c1c3c(cc4c1[C@@H](C2)N(C)CC4)OCO3` belongs 18.6%; to `O=S1(=O)OCCO1`, 99.2%; to `CCCCCCCCCCCCCCCCCC1OCC(COC(=O)O[C@@H](C(=O)O[C@H]2C[C@@]3(O)[C@@H](OC(=O)c4ccccc4)[C@@H]4[C@]5(OC(C)=O)CO[C@@H]5C[C@H](O)[C@@]4(C)C(=O)[C@H](OC(C)=O)C(=C2C)C3(C)C)[C@@H](NC(=O)c2ccccc2)c2ccccc2)O1` (stereo not given in full), 96.6%.
For `CC[CH2][Sn]([Cl])([Cl])[CH2]CC.Oc1ccccc1C=NCCN=Cc1ccccc1O` the value was 47.8% and 29.3%.
